Results: the supplement of paper PMC10849652
About 7,900 targets were measured; listed, in parts, are those with a hit and a random draw of the rest. About 0.6% of all pairs of compound and target were hits.

UniProt P0C024, sequence (P0C024 whole entry, looked up): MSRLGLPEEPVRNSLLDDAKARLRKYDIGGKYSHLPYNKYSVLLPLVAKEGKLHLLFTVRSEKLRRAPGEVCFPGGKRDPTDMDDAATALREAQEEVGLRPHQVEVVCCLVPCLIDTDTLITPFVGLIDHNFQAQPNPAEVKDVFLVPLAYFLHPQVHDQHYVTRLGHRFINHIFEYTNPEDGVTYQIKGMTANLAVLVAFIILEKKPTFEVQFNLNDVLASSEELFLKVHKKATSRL
UniProt O75030, sequence (O75030 whole entry, looked up): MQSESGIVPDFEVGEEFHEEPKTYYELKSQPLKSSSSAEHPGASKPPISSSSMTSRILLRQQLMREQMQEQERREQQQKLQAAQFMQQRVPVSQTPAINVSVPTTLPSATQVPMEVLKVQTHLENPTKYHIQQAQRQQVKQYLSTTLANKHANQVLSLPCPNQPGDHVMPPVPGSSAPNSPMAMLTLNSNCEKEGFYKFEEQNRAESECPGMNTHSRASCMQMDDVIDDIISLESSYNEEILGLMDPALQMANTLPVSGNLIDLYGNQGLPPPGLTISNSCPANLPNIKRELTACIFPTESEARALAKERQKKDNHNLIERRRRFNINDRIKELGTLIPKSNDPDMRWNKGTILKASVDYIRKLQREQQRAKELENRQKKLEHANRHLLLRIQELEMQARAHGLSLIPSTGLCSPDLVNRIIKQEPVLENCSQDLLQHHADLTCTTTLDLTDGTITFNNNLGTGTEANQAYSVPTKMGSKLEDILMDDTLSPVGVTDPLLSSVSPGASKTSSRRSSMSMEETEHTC
UniProt Q9UI43, sequence (Q9UI43 whole entry, looked up): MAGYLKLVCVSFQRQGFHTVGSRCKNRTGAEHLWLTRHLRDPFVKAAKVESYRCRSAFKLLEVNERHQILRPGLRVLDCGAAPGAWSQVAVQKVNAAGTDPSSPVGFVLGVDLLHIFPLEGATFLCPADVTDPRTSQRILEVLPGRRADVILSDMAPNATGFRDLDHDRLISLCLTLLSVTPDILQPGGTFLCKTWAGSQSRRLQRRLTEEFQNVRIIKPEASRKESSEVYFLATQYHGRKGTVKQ
UniProt Q70IA6, sequence (Q70IA6 whole entry, looked up): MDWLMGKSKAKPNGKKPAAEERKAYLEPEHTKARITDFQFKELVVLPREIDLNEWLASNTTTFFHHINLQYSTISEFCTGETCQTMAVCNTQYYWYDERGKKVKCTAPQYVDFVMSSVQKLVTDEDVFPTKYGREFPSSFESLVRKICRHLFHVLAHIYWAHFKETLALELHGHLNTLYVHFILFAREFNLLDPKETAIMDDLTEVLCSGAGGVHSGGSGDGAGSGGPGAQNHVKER
UniProt Q9BS92, sequence (Q9BS92 whole entry, looked up): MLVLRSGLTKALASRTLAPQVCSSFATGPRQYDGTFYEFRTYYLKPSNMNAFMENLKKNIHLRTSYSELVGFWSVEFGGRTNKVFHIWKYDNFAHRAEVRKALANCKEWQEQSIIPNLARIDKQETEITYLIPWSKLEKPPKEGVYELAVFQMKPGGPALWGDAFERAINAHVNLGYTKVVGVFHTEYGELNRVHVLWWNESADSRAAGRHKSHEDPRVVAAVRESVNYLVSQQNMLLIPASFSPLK
UniProt O75607, sequence (O75607 whole entry, looked up): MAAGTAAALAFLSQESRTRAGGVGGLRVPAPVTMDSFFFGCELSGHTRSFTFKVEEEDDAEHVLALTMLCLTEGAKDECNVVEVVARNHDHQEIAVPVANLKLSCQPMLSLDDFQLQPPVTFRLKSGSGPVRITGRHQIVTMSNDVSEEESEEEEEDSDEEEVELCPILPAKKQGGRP
UniProt O15460, sequence (O15460 whole entry, looked up): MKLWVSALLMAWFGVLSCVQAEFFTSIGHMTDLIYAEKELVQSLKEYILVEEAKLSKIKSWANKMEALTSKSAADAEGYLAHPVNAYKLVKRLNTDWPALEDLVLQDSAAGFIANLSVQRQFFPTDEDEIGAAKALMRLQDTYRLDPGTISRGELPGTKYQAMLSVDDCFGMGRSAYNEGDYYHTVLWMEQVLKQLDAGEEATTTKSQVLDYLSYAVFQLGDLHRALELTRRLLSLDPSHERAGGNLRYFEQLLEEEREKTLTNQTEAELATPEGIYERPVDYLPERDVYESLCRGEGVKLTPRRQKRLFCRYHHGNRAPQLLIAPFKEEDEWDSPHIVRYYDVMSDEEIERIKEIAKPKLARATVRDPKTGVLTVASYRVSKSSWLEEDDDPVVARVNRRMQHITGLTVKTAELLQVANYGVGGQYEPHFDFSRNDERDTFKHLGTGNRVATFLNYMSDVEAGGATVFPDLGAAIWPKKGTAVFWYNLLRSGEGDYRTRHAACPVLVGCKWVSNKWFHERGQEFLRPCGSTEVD
UniProt O75052, sequence (O75052 whole entry, looked up): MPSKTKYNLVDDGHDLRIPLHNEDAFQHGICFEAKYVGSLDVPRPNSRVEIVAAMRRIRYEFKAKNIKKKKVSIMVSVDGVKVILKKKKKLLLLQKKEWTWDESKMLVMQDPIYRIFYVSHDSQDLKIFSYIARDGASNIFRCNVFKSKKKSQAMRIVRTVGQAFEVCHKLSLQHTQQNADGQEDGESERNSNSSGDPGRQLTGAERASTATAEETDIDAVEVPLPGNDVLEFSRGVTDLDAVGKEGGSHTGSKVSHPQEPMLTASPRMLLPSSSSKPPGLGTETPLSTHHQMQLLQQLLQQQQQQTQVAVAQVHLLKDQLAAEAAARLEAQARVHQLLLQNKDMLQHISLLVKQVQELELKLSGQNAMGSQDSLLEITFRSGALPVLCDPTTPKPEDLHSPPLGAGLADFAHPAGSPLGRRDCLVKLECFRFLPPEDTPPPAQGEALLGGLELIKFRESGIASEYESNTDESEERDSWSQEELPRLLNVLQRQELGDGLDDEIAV
UniProt Q69YL0, sequence (Q69YL0 whole entry, looked up): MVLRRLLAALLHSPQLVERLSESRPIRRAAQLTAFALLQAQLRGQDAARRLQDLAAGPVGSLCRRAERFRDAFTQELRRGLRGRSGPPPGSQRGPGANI
UniProt P53370, sequence (P53370 whole entry, looked up): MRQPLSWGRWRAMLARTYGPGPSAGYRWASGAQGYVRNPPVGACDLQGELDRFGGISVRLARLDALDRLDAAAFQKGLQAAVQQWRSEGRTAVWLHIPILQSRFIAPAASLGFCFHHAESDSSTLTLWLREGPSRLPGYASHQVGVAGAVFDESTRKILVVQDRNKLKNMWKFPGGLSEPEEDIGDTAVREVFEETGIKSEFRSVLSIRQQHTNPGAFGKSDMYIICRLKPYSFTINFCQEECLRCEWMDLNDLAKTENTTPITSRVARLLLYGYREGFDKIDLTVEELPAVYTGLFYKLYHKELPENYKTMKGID
UniProt P25208, sequence (P25208 whole entry, looked up): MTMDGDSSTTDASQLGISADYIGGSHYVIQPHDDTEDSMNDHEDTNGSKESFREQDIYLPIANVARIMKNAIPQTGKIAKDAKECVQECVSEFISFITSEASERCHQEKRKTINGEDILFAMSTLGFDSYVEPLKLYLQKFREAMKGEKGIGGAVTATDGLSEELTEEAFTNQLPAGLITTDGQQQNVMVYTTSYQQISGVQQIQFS
UniProt Q9H6N6, sequence (Q9H6N6 whole entry, looked up): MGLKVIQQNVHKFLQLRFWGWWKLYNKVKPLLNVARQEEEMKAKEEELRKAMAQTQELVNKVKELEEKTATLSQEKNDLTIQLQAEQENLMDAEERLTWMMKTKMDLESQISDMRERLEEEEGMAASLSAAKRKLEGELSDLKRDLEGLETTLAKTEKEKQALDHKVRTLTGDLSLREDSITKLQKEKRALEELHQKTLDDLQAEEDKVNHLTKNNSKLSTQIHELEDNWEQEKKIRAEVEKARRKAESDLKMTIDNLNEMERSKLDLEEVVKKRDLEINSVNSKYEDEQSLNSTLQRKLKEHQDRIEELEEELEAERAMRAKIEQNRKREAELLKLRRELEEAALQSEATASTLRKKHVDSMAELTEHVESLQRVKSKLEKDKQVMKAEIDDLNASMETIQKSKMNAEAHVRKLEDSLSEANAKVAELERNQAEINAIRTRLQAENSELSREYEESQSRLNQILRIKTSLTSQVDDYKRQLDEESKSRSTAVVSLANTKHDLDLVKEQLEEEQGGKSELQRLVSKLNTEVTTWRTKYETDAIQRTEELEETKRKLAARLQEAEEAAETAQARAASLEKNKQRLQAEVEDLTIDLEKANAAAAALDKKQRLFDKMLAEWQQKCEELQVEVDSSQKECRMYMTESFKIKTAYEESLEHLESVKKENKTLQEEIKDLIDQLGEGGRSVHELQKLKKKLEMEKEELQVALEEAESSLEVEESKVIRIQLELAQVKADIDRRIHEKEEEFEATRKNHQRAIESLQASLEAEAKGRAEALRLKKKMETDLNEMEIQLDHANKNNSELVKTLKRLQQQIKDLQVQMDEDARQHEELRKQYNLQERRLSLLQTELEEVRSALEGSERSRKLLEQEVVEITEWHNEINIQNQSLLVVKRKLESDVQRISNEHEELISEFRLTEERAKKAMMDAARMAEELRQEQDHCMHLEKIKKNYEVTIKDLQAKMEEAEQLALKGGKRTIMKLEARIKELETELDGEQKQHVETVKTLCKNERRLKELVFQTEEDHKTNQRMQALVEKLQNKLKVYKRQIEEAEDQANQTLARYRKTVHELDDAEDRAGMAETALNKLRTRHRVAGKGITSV
UniProt Q86TA1, sequence (Q86TA1 whole entry, looked up): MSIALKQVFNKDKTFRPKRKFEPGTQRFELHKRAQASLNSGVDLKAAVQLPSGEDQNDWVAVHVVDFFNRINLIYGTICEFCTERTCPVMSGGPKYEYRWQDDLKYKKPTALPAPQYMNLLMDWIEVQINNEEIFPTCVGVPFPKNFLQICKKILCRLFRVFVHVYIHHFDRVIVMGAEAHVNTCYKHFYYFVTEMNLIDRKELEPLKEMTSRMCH
UniProt Q8WZ82, sequence (Q8WZ82 whole entry, looked up): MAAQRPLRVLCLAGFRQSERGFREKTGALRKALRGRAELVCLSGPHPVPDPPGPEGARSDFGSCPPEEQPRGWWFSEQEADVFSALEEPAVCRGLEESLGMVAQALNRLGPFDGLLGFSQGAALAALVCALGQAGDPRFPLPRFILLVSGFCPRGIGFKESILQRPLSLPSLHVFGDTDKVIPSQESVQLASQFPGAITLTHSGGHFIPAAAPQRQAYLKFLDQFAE

The targets below were run with C#Cc1cccc(Nc2ncnc3cc(OCCOC)c(OCCOC)cc23)c1 [erlotinib] (assay: log2 fold change, soluble protein after heating vs DMSO (PISA); higher = thermal stabilisation; K562 cells, 10 uM, 30 min; active = over 0.2 and 3.5 SD of the protein, either way, in both replicates (recomputed)).
Summary of the method: (§1)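 K562 cells at 2×10^6 cells/mL were exposed to 10 μM compound for 30 min, then aliquots were heated for 3 min across 48°C-58°C, pooled, and extracted in PBS containing 0.5% NP-40 at 4°C. The supernatant after 21,000xg for 90 min was taken as soluble protein and measured by TMTpro 16plex LC-MS/MS with channel sums equalised. Thermal stability is reported relative to control samples, with values from duplicates. Fold changes are given on a log2 scale.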
MOB3B (UniProt Q86TA1) was tested, and the log2 fold change was -0.305 (inactive). With OAF (UniProt Q86UD1) the log2 fold change was -0.115 (inactive). With NIPSNAP3B (UniProt Q9BS92) the log2 fold change was -0.061 (inactive). NDUFA7 (UniProt M0R0N0) was tested, and the log2 fold change was 0.101 (inactive). For PAFAH2 (UniProt Q99487), the log2 fold change was -0.004 (inactive). For MOB2 isoform 3 (UniProt Q70IA6), the log2 fold change was 0.029 (inactive). In the case of NCOA5 (UniProt Q9HCD5), the log2 fold change is reported as -0.057 (inactive). With MRM2 (UniProt Q9UI43) the log2 fold change was 0.023 (inactive). NAP1L1 (UniProt B7Z9C2) was tested, and the log2 fold change was 1.01 (inactive). MYLK (UniProt Q15746) was tested, and the log2 fold change was 0.25 (inactive). With NUDT7 (UniProt P0C024) the log2 fold change was -0.246 (inactive). In the case of NUDT6 (UniProt P53370), the log2 fold change is reported as -0.022 (inactive). In the case of P4HA2 (UniProt O15460), the log2 fold change is reported as -0.075 (inactive). For MYH16 (UniProt Q9H6N6), the log2 fold change was -0.044 (inactive). For MON1A (UniProt Q86VX9), the log2 fold change was -0.119 (inactive). For NKTR (UniProt P30414), the log2 fold change was 0.597 (inactive). NFYB (UniProt P25208) was tested, and the log2 fold change was 0.092 (inactive). For NOLC1 isoform 3 (UniProt Q14978), the log2 fold change was 0.002 (inactive). In the case of NEU3 isoform 2 (UniProt Q9UQ49), the log2 fold change is reported as 0.164 (inactive). For NOS1AP (UniProt O75052), the log2 fold change was 0.134 (inactive). In the case of NPM3 (UniProt O75607), the log2 fold change is reported as -0.083 (inactive). For NCBP2AS2 (UniProt Q69YL0), the log2 fold change was 0.033 (inactive). In the case of MITF (UniProt O75030), the log2 fold change is reported as -0.021 (inactive).

The targets below were run with C/C(=N\NC(=O)C1=CC(=CC=C1)S(=O)(=O)N2CCOCC2)/C3=C(C=CC(=C3)Cl)O in the same assay as above.
Summary of the method: as §1
With MOB3B (UniProt Q86TA1) the log2 fold change was 0.302 (inactive). NIPSNAP3B (UniProt Q9BS92) was tested, and the log2 fold change was -0.014 (inactive). For NIPSNAP2 (UniProt C9J7B1), the log2 fold change was -0.171 (inactive). PAFAH2 (UniProt Q99487) was tested, and the log2 fold change was 0.138 (inactive). MRM2 (UniProt Q9UI43) was tested, and the log2 fold change was 0.182 (inactive). OVCA2 (UniProt Q8WZ82) was tested, and the log2 fold change was 0.23 (inactive). With NAP1L1 (UniProt B7Z9C2) the log2 fold change was 0.122 (inactive). For NA, A0A494C071, the log2 fold change was 0 (inactive). In the case of NA, A0A1W2PSA9, the log2 fold change is reported as -0.065 (inactive). OXR1 isoform 2 (UniProt Q8N573) was tested, and the log2 fold change was 0.137 (inactive). MLH1 (UniProt P40692) was tested, and the log2 fold change was 0.027 (inactive). MTHFD1, A0A384N5Y3 was tested, and the log2 fold change was 0.056 (inactive). For MYH16 (UniProt Q9H6N6), the log2 fold change was 0.102 (inactive). With NFYB (UniProt P25208) the log2 fold change was -0.102 (inactive). MPHOSPH8 isoform 2 (UniProt Q99549) was tested, and the log2 fold change was 0.033 (inactive). In the case of ORC3 (UniProt Q9UBD5), the log2 fold change is reported as 0.097 (inactive). With NPM3 (UniProt O75607) the log2 fold change was -0.104 (inactive). With NCBP2AS2 (UniProt Q69YL0) the log2 fold change was 0.104 (inactive). With NA, A0A2R8Y3M9 the log2 fold change was -0.335 (inactive). For MITF (UniProt O75030), the log2 fold change was -0.015 (inactive). With NPC1L1 (UniProt Q9UHC9) the log2 fold change was 0.006 (inactive).

These targets were tested with C1=CC(=C(C=C1Cl)C2=NC3=NC=CN=C3C(=N2)NC4=CC=NC=C4)F in the same assay as above.
Summary of the method: as §1
With MOB2 isoform 3 (UniProt Q70IA6) the log2 fold change was -0.077 (inactive). For NA, A0A494C071, the log2 fold change was 0.197 (inactive). In the case of NUDT7 (UniProt P0C024), the log2 fold change is reported as -0.282 (inactive). NA (UniProt J3KR12) was tested, and the log2 fold change was -0.073 (inactive). For OXR1 isoform 2 (UniProt Q8N573), the log2 fold change was -0.362 (inactive). In the case of MLH1 (UniProt P40692), the log2 fold change is reported as 0.077 (inactive). With NUDT6 (UniProt P53370) the log2 fold change was 0.155 (inactive). In the case of MTHFD1, A0A384N5Y3, the log2 fold change is reported as 0.081 (inactive). With P4HA2 (UniProt O15460) the log2 fold change was -0.548 (active). For MON1A (UniProt Q86VX9), the log2 fold change was 0.022 (inactive). For NA (UniProt B2RBV5), the log2 fold change was -0.068 (inactive). For MPHOSPH8 isoform 2 (UniProt Q99549), the log2 fold change was 0.24 (inactive). NOS1AP (UniProt O75052) was tested, and the log2 fold change was 0.517 (inactive). In the case of MSANTD2 (UniProt Q6P1R3), the log2 fold change is reported as 0.012 (inactive).

Each target was assayed with C1=CC(=CC=C1C2=NC3=C(N2)C=C(C=C3)C(=O)N)OC4=CC=C(C=C4)Cl in the same assay as above.
Summary of the method: as §1
MOB3B (UniProt Q86TA1) was tested, and the log2 fold change was -0.271 (inactive). OAF (UniProt Q86UD1) was tested, and the log2 fold change was 0.05 (inactive). With NIPSNAP3B (UniProt Q9BS92) the log2 fold change was -0.071 (inactive). In the case of NDUFA7 (UniProt M0R0N0), the log2 fold change is reported as -0.051 (inactive). In the case of PAFAH2 (UniProt Q99487), the log2 fold change is reported as -0.018 (inactive). With MOB2 isoform 3 (UniProt Q70IA6) the log2 fold change was -0.001 (inactive). For NCOA5 (UniProt Q9HCD5), the log2 fold change was 0.156 (inactive). MRM2 (UniProt Q9UI43) was tested, and the log2 fold change was 0.031 (inactive). NAP1L1 (UniProt B7Z9C2) was tested, and the log2 fold change was -0.051 (inactive). With MYLK (UniProt Q15746) the log2 fold change was -0.146 (inactive). In the case of NUDT7 (UniProt P0C024), the log2 fold change is reported as 0.148 (inactive). With NUDT6 (UniProt P53370) the log2 fold change was 0.103 (inactive). In the case of P4HA2 (UniProt O15460), the log2 fold change is reported as 0.034 (inactive). MYH16 (UniProt Q9H6N6) was tested, and the log2 fold change was 0.049 (inactive). MON1A (UniProt Q86VX9) was tested, and the log2 fold change was 0 (inactive). For NKTR (UniProt P30414), the log2 fold change was 0.028 (inactive). NFYB (UniProt P25208) was tested, and the log2 fold change was -0.153 (inactive). In the case of NOLC1 isoform 3 (UniProt Q14978), the log2 fold change is reported as 0.183 (inactive). With NEU3 isoform 2 (UniProt Q9UQ49) the log2 fold change was 0 (inactive). With NOS1AP (UniProt O75052) the log2 fold change was -0.006 (inactive). In the case of NPM3 (UniProt O75607), the log2 fold change is reported as 0.02 (inactive). For NCBP2AS2 (UniProt Q69YL0), the log2 fold change was 0.054 (inactive). In the case of MITF (UniProt O75030), the log2 fold change is reported as 0.041 (inactive).
